Pf growth 96h – P. falciparum growth inhibition at 96 hours. P. falciparum luciferase reporter growth, 96 h. Potency, µM (titrated, usually from 28.7 µM), inactives show top-dose activity change, negative = inhibition, usual class: inhibitors. 6.9% of 320,000 active. AID 504834; also: potency is read from the fitted curve at half-maximal effect; % is scaled to controls: 0 for no effect and ±100 for the full control effect
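96 h incubation, 37 C, 5% CO2, of luciferase-reporter P. falciparum-infected RBCs (2% hematocrit, 0.05% parasitemia final) with test compounds; endpoint luminescence.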
Shiga inhibitor – inhibitors of Shiga toxin in Vero cells; Vero cells, Shiga toxin protein synthesis inhibition reporter; inhibition, % at 38.7 µM; 9.2% of 290,000 active; AID 2315; in the data active = inhibition mostly above about 28%, no sharp cut-off; inactive = mostly below about 43%; also: 0% is about no effect
NS1 function inh – inhibitors of influenza NS1 protein function; 0.4% of 270,000 active; Potency, µM (doses to about 46.1 µM), inactives show top-dose activity, positive = more growth; calls by dose curve; also: potency is read from the fitted curve at half-maximal effect; actives are rising curves; nearly all actives have a fitted effect of over 50% in size
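Recovery from NS1-induced slow growth read by OD600 in budding yeast switched to galactose assay medium (pH 6.0, -URA) at 1:100 dilution. Compound 23 nl per well; the matching strain lacking NS1 serves as control.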
Giardia FBPA inh – blocks Giardia fructose-bisphosphate aldolase activity | purified Giardia FBPA | 0.71% of 290,000 active | A8B2U2 | Potency, µM (doses to about 59.6 µM), without a hit: at the top dose activity, negative = inhibition, most hits filed as inhibitors; also: potency is read from the fitted curve at half-maximal effect; % is scaled to controls: 0 for no effect and ±100 for the full control effect; nearly all actives have a fitted effect of over 55% in size
Target sequence (A8B2U2 whole entry, looked up): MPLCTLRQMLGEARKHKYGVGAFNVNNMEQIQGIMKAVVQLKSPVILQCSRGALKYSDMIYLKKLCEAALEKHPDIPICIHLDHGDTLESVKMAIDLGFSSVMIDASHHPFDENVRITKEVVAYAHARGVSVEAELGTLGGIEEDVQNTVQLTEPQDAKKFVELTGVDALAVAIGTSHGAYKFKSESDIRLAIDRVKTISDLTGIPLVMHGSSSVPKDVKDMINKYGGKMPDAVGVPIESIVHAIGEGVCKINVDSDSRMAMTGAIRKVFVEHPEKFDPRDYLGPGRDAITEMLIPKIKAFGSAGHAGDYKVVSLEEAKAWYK
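40 nM FBPA preincubated 10 min at RT with compound (up to 57.5 uM final), then substrate plus GAPDH/TPI/NAD/arsenate coupling and diaphorase/resazurin added. Fluorescence read after 20 min at RT, 525/598 nm.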
CHX counter – counter-screen hit for Shiga toxin inhibitors, cycloheximide. max response, %. 12% of 300,000 active. cell reporter, cycloheximide protein synthesis inhibition counterscreen; in the data active = max response mostly above about 13%, no sharp cut-off; inactive = mostly below about 14%; also: read at 38.3 µM for the half of the compounds with a filed dose; 0% is about no effect
Pf growth 48h – inhibits P. falciparum growth in the first generation, 48 h; P. falciparum luciferase growth in erythrocytes, 48 h; Potency, µM (top dose mostly 28.7 µM), without a hit: at the top dose activity change, negative = inhibition, actives largely listed as inhibitors; 5.9% of 310,000 active; also: potency is read from the fitted curve at half-maximal effect; % is scaled to controls: 0 for no effect and ±100 for the full control effect
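Read-out is firefly luciferase luminescence from an integrated reporter in P. falciparum, so falling signal marks reduced parasite growth. Infected erythrocytes were at 2% hematocrit and 0.1% parasitemia (final) in Albumax-supplemented RPMI 1640.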
Numbers without * were called inactive; i = inactive; ? = inconclusive; · = no result shown; + = active, no number; [ ] = another dose, or the depositor's remark. In the library only some 21% were active in any assay of this set; here they are far more common. Unless noted, calls follow the shape of the dose curve; as a rule, active = well fitted curve in the direction sought with a large enough effect; inconclusive = small, poorly fitted or top-dose-only effect, or another doubt; inactive = no such curve, though single readings can be large; an effect the other way counts as inactive or inconclusive.

SMILES	Pf growth 96h	Shiga inhibitor	NS1 function inh	Giardia FBPA inh	CHX counter	Pf growth 48h
CCOc1cc2sc(N3CCC(C(=O)Nc4ccc(C(C)C)cc4)CC3)nc2cc1Br	·	120*	·	·	56*	·
COCCCn1c(=O)c2ccccc2n(CC(=O)Nc2ccc3c(c2)OCCO3)c1=O	51%	-8	18%	0%	-4	?
COc1ccc(/C=N/NC(=O)c2cc(C3CC3)[nH]n2)cc1OC	-28%	52*	6%	8%	11	-16%
Oc1c(C(c2ccc(F)cc2)N2CCc3ccccc3C2)sc2ncnn12 (centres undefined)	?	-8	8%	?	-2	-21%
Cc1nn(C(C)C(=O)NC2C(=O)N3C(C(=O)O)=C(CSc4nnnn4C)CSC23)cc1Cl (centres undefined)	6%	-11	·	?	1	30%
CCCCN(c1nc2ccccc2nc1Cl)S(=O)(=O)c1ccc(C)cc1	?	34	4%	6%	-6	?
C[N+](C)(C)CC(=O)N/N=C\c1ccncc1	·	·	-1%	·	·	·
Cc1cccc(N2CC(C(=O)Nc3nnc(SCC(=O)N4CCOCC4)s3)CC2=O)c1 (centres undefined)	?	-10	4%	?	-2	?
CSc1ccccc1C(=O)C1CCCN(C(=O)c2csnn2)C1 (centres undefined)	10%	90*	0%	-4%	31*	22%
CC1CCCC(C)N1C(=O)c1ccc(S(=O)(=O)NCc2ccco2)cc1 (centres undefined)	-8%	46*	1%	3%	27*	-15%
COC(=O)c1cc2sccc2n1Cc1nc(-c2ccc(Cl)cc2)oc1C	10µM*	24	5%	5%	4	12%
CN1CCN(C(=O)c2ccccc2-c2nc(-c3ccccc3)no2)CC1	-9%	62	-8%	-8%	22*	22%
COCCNc1ncnc2ccc(-c3ccoc3)cc12	·	·	·	-22%	·	·
CCNc1nc(NCC)n2c(SCC(=O)Nc3cc(OC)ccc3OC)nnc2n1	8.3µM*	·	·	·	·	?
COc1ccccc1-c1coc2cc(O)ccc2c1=O	·	·	·	-24%	·	·
Cc1cc(=O)nc2c3ccccc3n(CC(=O)NC(C)c3ccc4c(c3)OCCO4)n12 (centres undefined)	3%	14	1%	-8%	16	6%
O=C(Nc1nc2ccccc2[nH]1)c1cccc(F)c1	-55%	58*	-8%	-1%	24*	2%
Cc1ccc(SCC(=O)NC2CC2)cc1	71%	6	4%	1%	15	23%
O=C(Nc1ccc2c(c1)CCC2)c1ccccc1Br	i	63*	-8%	-6%	34*	65%
CC(C)(C)C(C(Oc1ccc(Cl)cc1)n1cncn1)n1nnnc1C(c1cccc(Cl)c1)N1CCCCC1 (centres undefined)	2.1µM*	2	-8%	2%	1	1.9µM*
Cc1ccc(C)c(CN2CCCNC2=O)c1	·	32	-2%	-18%	23	36%
CCCc1cc(C(=O)Nc2nccs2)cs1	·	60*	-30%	2%	57*	0%
COc1cccc(/C=N/Nc2ccc([N+](=O)[O-])cc2)c1O	5%	76*	-5%	-5%	33*	34%
O=C(Nc1cccc(O)c1)c1ccc(C(F)(F)F)cc1	180%	69*	-3%	-19%	30*	123%
COC(=O)Cc1ccc2oc(-c3cccnc3)nc2c1	37%	88*	·	1%	49*	i
SMILES	Pf growth 96h	Shiga inhibitor	NS1 function inh	Giardia FBPA inh	CHX counter	Pf growth 48h
Cc1ccc(-n2c(SCCN)nnc2-c2cccc(C)c2)cc1	?	-9	0%	-21%	-7	10µM*
CCOc1ccc(NC(=O)CN(C)C(=O)C2CCCO2)cc1OCC (centres undefined)	34%	·	·	·	·	-6%
CCC(COC(C)=O)Nc1nc2c([nH]1)c(=O)n(C)c(=O)n2C (centres undefined)	0%	-3	2%	0%	-2	3%
O=C(Oc1ccccc1)c1cc2ccccc2oc1=O	40%	16	·	1%	15	21%
O=C(c1ccc([N+](=O)[O-])o1)N1CCN(c2nc3ccc(F)cc3s2)CC1	1.2µM*	·	·	·	·	2.3µM*
Cn1nnnc1SCC(=O)Nc1ccc2c(c1)OCCO2	13%	81*	3%	0%	33*	i
CC(C)C(=O)Nc1ccc(-c2nc3cccnc3o2)cc1	1%	+	-12%	6%	33*	75%
Cn1c(-c2cccc(Br)c2)n[nH]c1=O	28%	17	3%	-3%	-4	22%
Cn1c(=O)cc(Nc2ccccc2)[nH]c1=O	?	·	14%	-11%	-1	7%
c1ccc(CSc2ncnc3ccccc23)cc1	82%[5.75 µM]	18	-41%	2%	7	32%[5.75 µM]
N/C(Cc1ccc([N+](=O)[O-])cc1)=N\OC(=O)c1ccco1	19%	35*	-3%	3%	35*	41%
COc1ccc(-c2cn3cc(C(F)(F)F)cc(Cl)c3n2)cc1	67%	80*	-7%	-27%	56*	33%
CC(=O)c1c(C)[nH]c(C(=O)OCc2ccc([N+](=O)[O-])cc2)c1C	14%	56*	1%	-6%	15*	12%
O=C(COc1ccccc1[N+](=O)[O-])Nc1cccnc1	39%	90*	·	2%	31*	114%
Cc1ccc(NC(=S)N2CCC(N(C)CC3CCCO3)CC2)cc1 (centres undefined)	0%	-5	·	?	-2	3%
CC(C)(C)c1ccc(C(=O)NCC(=O)OCc2ccc([N+](=O)[O-])cc2)cc1	0.52µM*	-8	5%	1%	-4	4%
CC(CC1CC(C)(C)OC1=O)C(=O)Nc1ccc([N+](=O)[O-])cc1 (centres undefined)	1.7µM*	16	-2%	-1%	11	?
Cc1cccc(C)c1OCc1cc(C(=O)N2CCN(Cc3nccn3C)CC2)no1	?	21	-5%	7%	12	-5%
Cc1ccc(NC2CCCN(C(=O)CCN3CCCCO3)C2)cc1C (centres undefined)	5%	10	2%	-10%	-3	3%
Cn1ncc(C(=O)N=S(C)(=O)c2ccccc2)c1[N+](=O)[O-] (centres undefined)	42%	14	2%	0%	2	24%
COc1ncccc1-c1nnn(-c2ccccc2)n1	203%	55*	-7%	3%	43*	153%
C=C(C)C(=O)Oc1ccc(N2C(=O)CCC2=O)cc1	-17%	18	-1%	4%	17*	28%
Cc1sc(NC(=S)NC(=O)c2ccco2)c(C(N)=O)c1C	?	93*	·	-19%	26*	0%
O=C(CN1C(=O)S/C(=C\C=C\c2ccccc2)C1=O)NC1CCS(=O)(=O)C1 (centres undefined)	99%	46*	1%	-10%	48*	128%
CCOCCN1CCN(c2c(CC)c(C)nc3cc(-c4cc(OC)cc(OC)c4)nn23)CC1	9%	14	-26%	-3%	0	1.5µM*

Bioassay records: PubChem BioAssay, National Center for Advancing Translational Sciences (NCATS)
